# Results reported in PubChem BioAssay AID743279 (National Center for Advancing Translational Sciences (NCATS), 2014).
# Out of some 360,000 compounds screened, about 17,000 (4.7%) were called active. Not shown: some 5% with an inconclusive outcome. The sample holds actives, similar compounds and a random draw of the others, so the mix is not that of the screen. Cut-off read from the data, not from the text of the source: active = activity change below about -50%; inconclusive = mostly about -30% to -49%; inactive = weaker than that.
# Test: qHTS for Inhibitors of Inflammasome Signaling: IL-1-beta AlphaLISA Primary Screen
# Conditions: THP-1 LPS/ATP IL-1B secretion, 16 h; at 57.5 µM, stronger effect = lower value
# Outline: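 THP-1 cells pretreated 1 hr with compounds (up to 57.5 uM final), then stimulated with LPS (250 ng/mL final) plus ATP (1.25 mM final); secreted IL-1B measured by AlphaLISA after 16 hr, decreased signal indicating inhibition.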
# % is set by controls: 0 for no effect and ±100 for the full control effect.
row,Compound,activity change
1,O=C1NC[C@H](CCCCN2CCN(CCc3ccccc3)C(=O)C2=O)N(CC2CCCCC2)C1=O,-14.3% (inactive)
2,COc1ccccc1-c1nn(Cc2ccccc2)cc1C(=O)N1CCN(c2ncccn2)CC1,1.02% (inactive)
3,NNC(=O)COc1ccc(C2SCCS2)cc1,15.3% (inactive)
4,Cc1ccc(N2C(=O)C(CC(=O)Nc3cccc(F)c3)N(CCc3ccncc3)C2=O)cc1 (configuration not stated),-0.0392% (inactive)
5,CCOC(=O)c1cc(-c2sc(NC(=O)c3ccccc3)nc2C)n(CCO)n1,-3.33% (inactive)
6,CNC(=O)/C(C#N)=C/c1c(F)cccc1Cl,-84.3% (active)
7,CC(C)C[C@@H](CO)N1CCN(Cc2ccc(O)cc2)CCC1=O,0% (inactive)
8,Cc1ccc(NC(=S)NC(NC(=O)Cc2cccc3ccccc23)C(Cl)(Cl)Cl)cc1 (configuration not stated),1.31% (inactive)
9,COc1ccc(C(=O)Nc2sc(C)c(C)c2CN2CCOCC2)cc1,14% (inactive)
10,COc1ccc(C2N=C(N)N=C(N)N2c2ccccc2)cc1OC (configuration not stated),-16.9% (inactive)
11,CCN(C(=O)CSc1ncn[nH]1)c1cccc2ccccc12,19.5% (inactive)
12,COc1ccc(NC(=O)CN(C)C(=O)CNC(=O)C2CCCCC2)cc1,inactive
13,COc1ccc(CNc2ncnc3ccccc23)cc1,-5.53% (inactive)
14,O=C(NCC(O)c1nc2ccccc2[nH]1)c1ccc(Br)cc1 (configuration not stated),1.41% (inactive)
15,Nc1nnnn1/N=C/c1cc([N+](=O)[O-])ccc1O,0% (inactive)
16,CCc1ccc(/C=C2\SC(N3CCOCC3)=NC2=O)cc1,-62.4% (active)
17,COc1ccc2sc(N(CCCN(C)C)C(=O)c3ccc(S(=O)(=O)N(C)C4CCCCC4)cc3)nc2c1,-72.4% (active)
18,CCOc1ccc(N2C(=O)CC(N(CCc3ccc(OC)c(OC)c3)C(=S)Nc3ccccc3)C2=O)cc1 (configuration not stated),44.8% (inactive)
19,COc1ccc(S(=O)(=O)N(C)C[C@H]2OCc3cnnn3CCCC(=O)N([C@H](C)CO)C[C@H]2C)cc1,-20% (inactive)
20,NC(=O)c1ccc(NC(=O)COC(=O)c2c3c(nc4ccccc24)/C(=C\c2ccc4c(c2)OCO4)CCC3)cc1,-3.47% (inactive)
21,CN(C)c1ccc(/C=C/C(=O)c2ccc(C(C)(C)C)cc2)cc1[N+](=O)[O-],-95.8% (active)
22,C[C@@H](NC(=O)OC(C)(C)C)c1nnc(S(=O)(=O)Cc2ccccc2)o1,-70.3% (active)
23,O=C1NC[C@H](Cc2ccc(O)cc2)N(C[C@@H]2CCCN2C[C@H](Cc2ccccc2)N2C[C@H](Cc3ccccc3)N(CC3CCCCC3)C(=O)C2=O)C1=O,-15.5% (inactive)

row,Compound,activity change
1,Cc1ccc(-c2nnc(-n3nnc4ccccc43)c3ccccc23)cc1,55.9% (inactive)
2,CN(NC(=O)c1ccccc1F)c1nc(C(F)(F)F)nc2ccccc12,94.2% (inactive)
3,C/C(=N\Nc1ncc(Cl)cc1Cl)c1ccc(S(=O)(=O)NCc2ccco2)cc1,-9.03% (inactive)
4,COc1ccc(C(=O)COC(=O)c2nn(C)c(=O)c3ccccc23)c(OC)c1,-0.449% (inactive)
5,COc1ccc(NC(=S)NCCN2CCC(C)CC2)cc1,-11.9% (inactive)
6,CC1C(=O)N(Cc2cn(CC3CCCCC3)nn2)CCS(=O)(=O)N1Cc1ccc(-c2cccc(N(C)C)c2)cc1 (configuration not stated),0% (inactive)
7,CSc1ccccc1-c1nnc(-c2ccc(Cl)cc2)o1,-6.95% (inactive)
8,O=C1/C(=C\c2ccc([N+](=O)[O-])cc2)CS(=O)(=O)C/C1=C/c1ccc([N+](=O)[O-])cc1,-99.9% (active)
9,CC1C(=O)Nc2ccccc2N1C(=O)c1c(F)cccc1F (configuration not stated),-9.24% (inactive)
10,O=C(CSc1nc(Nc2ccccc2)nc(N2CCOCC2)n1)Nc1cc(Cl)ccc1O,-58.1% (active)
11,CCC(C)(C)NC(=O)CN(Cc1cccs1)C(=O)CNS(=O)(=O)c1ccc(F)cc1,4.73% (inactive)
12,O=C(c1ccccc1)N1CCN(c2cc(-c3ccccc3)nc3cc(-c4cccc(Cl)c4)nn23)CC1,15.2% (inactive)
13,COc1ccc(/C=C/C(=O)OCC(=O)Nc2cccc(Oc3ccccc3)c2)c(OC)c1,-2.25% (inactive)
14,CCOc1ccc(CCN2C(=O)C(=O)N([C@@H](CC(C)C)CN3CCC[C@H]3CN3C(=O)C(=O)NC[C@@H]3Cc3ccccc3)C[C@@H]2CC(C)C)cc1,-1.26% (inactive)
15,Cc1cc(NC(=O)/C=C/C(=O)N(CC(=O)NC2CCCC2)c2ccc(F)cc2)no1,-87.8% (active)
16,CCOc1ccc(C(C)C)cc1S(=O)(=O)n1nc(C)cc1C,0% (inactive)
17,O=C(/C(=C/c1cccc(Cl)c1)c1nc2ccccc2[nH]1)c1ccccc1,-95.6% (active)
18,CCN(C(=O)c1ccc(Br)cc1)c1ccccc1,-9.85% (inactive)
19,CCCc1nn2c(=O)cc(CSCC(=O)Nc3cccc(C)c3)nc2s1,19.5% (inactive)
20,CC1=C(C(=O)N(C)C)CC(CC(=O)NCCc2ccccn2)C(=O)N1CCC1=CCCCC1 (configuration not stated),-20.1% (inactive)
21,COc1ccc(S(=O)(=O)NC(=O)C2(C)CCN2C(=O)c2ccccc2CCc2ccccc2)cc1 (configuration not stated),22.1% (inactive)
22,O=C(O)CCn1cc(/C=C/C(=O)c2ccc(Cl)cc2)c(-c2cccc(Br)c2)n1,-96.6% (active)
23,CCc1cc2c(NC(Cc3ccccc3)C(=O)O)ncnc2s1 (configuration not stated),0% (inactive)

row,Compound,activity change
1,Cc1cn([C@H]2C[C@H](O)[C@@H](CNC(=O)[C@H](N)Cc3cccnc3)O2)c(=O)[nH]c1=O,11.3% (inactive)
2,S=C(c1ccc(-c2ccccc2)o1)N1CCCCC1,-56.6% (active)
3,COC(=O)c1ccc(CN2C(=O)C(Cc3ccccc3)ON=C2c2ncccc2C)o1 (configuration not stated),0% (inactive)
4,O=C(Nc1cccc(S(=O)(=O)NC2=NCCC2)c1)C1CCCCC1,23.8% (inactive)
5,C#CCNC(=O)C[C@@H]1C[C@@]2(C(=O)OCC)CCCC=C2N(Cc2ccco2)C1=O,43.1% (inactive)
6,CCc1cccc(C)c1N(C(=O)Cn1c(CO)nc2ccccc21)C(C)COC (configuration not stated),-5.47% (inactive)
7,O=C(Nc1ccccc1C(=O)Nc1ccncc1)c1ccc([N+](=O)[O-])cc1,-6.48% (inactive)
8,CCOc1ccc(C(O)Cn2c(=N)n(CCN3CCCCC3)c3ccccc32)cc1 (configuration not stated),-60.3% (active)
9,COc1ccc(C(=O)NCCNc2ccc([N+](=O)[O-])cn2)cc1,40.6% (inactive)
10,C=C(C)COc1ccc(-c2ncncc2-c2ccc(OC)cc2)c(O)c1,-58.4% (active)
11,O=C(Cc1ccc(S(=O)(=O)N2CCOCC2)s1)NCCC(c1ccccc1)c1ccccc1,17% (inactive)
12,COc1ccc(-n2c(Cc3cccn3C)nnc2SCC(=O)Nc2cc(C)cc(C)c2)cc1,-24.7% (inactive)
13,Cc1cccc(C)c1NC(=O)C(Cl)C(=O)c1ccccc1 (configuration not stated),-95.8% (active)
14,CCc1nc2ccc(C(=O)N(C)CCN(C)C)cn2c1N(CC)CCOC,-19.3% (inactive)
15,CC(OC(=O)c1ccccc1NCCO)C(=O)Nc1ccnn1C(C)C (configuration not stated),0% (inactive)
16,Cc1ccccc1NC(=O)Cn1cc(C(=O)C2CC2)c2ccccc21,16.9% (inactive)
17,O=C(CNc1ccccc1N1CCCC1=O)Nc1cc(Cl)ccc1-n1cncn1,-19.4% (inactive)
18,O=S(=O)(NCCCc1ccccc1)c1ccc(Br)cc1,8.22% (inactive)
19,CCCCNC1(C#N)CCN(Cc2ccccc2)CC1,9.53% (inactive)
20,COc1ccccc1NC(=O)c1cc(Cl)nc2ccccc12,46.4% (inactive)
21,C#CCOCCOCCOCCNc1nc(N2CCN(C(=O)Cn3cc(CCCCN)nn3)CC2)nc(N2CCN(C(=O)[C@H](CCCCN)n3cc(CCC(=O)O)nn3)CC2)n1,58.3% (inactive)
22,CCOCCCn1c(NN)nc2ccccc2c1=O,-13.8% (inactive)
23,Cc1ccc(S(=O)(=O)N2CC[C@H]3[C@@H](C2)C(=O)C[C@@H](c2ccccc2)N3S(=O)(=O)c2ccc(C)cc2)cc1,-0.365% (inactive)

row,Compound,activity change
1,O=C(CN1CCN(c2ccc(O)cc2)CC1)Nc1ccc(-c2ccccc2)cc1,12.4% (inactive)
2,Cc1nc2ccccc2c(=O)n1NC(=O)c1ccc(Cl)c([N+](=O)[O-])c1,-60.1% (active)
3,CC1CCN(C(=O)COC(=O)c2cc(S(=O)(=O)N3CCOCC3)ccc2Cl)CC1,11% (inactive)
4,O=c1[nH]c2c(c(=O)n1-c1ccccc1)CCO2,0% (inactive)
5,CCOC(=O)c1c(NC(=O)COC(=O)c2ccc(S(=O)(=O)C(F)F)cc2)sc(C(=O)N(C)C)c1C,-22% (inactive)
6,Cc1cc(C)c(S(=O)(=O)N(C)CC(=O)NCC2CCCO2)c(C)c1 (configuration not stated),4.54% (inactive)
7,COc1ccc(C)cc1S(=O)(=O)N1CCN(S(=O)(=O)c2cc(C(=O)O)ccc2C)CC1,34.7% (inactive)
8,COc1ccc(C(=O)CC(=O)c2ccc(C)cc2)c(O)c1,-20.9% (inactive)
9,NC(CSC1(c2ccccc2)c2ccccc2-c2ccccc21)C(=O)O (configuration not stated),24.5% (inactive)
10,COc1ccc(CCNC(=S)N2CCN(S(=O)(=O)c3ccc(Cl)cc3)CC2)cc1,0% (inactive)
11,CCOC(=O)[C@]12CCCC=C1N(Cc1ccc(Cl)cc1Cl)C(=O)[C@H](CC(=O)N1CCCCC1)C2,-12.7% (inactive)
12,OC(c1cc(Cl)cc(Cl)c1)c1ncc(-c2ccccc2C(F)(F)F)[nH]1 (configuration not stated),-7.73% (inactive)
13,CC(=O)Nc1ccc(S(=O)(=O)Nc2ccc(N3CCCCC3)cc2)cc1,0% (inactive)
14,C[C@@H]1CN([C@H](C)CO)C(=O)CCCn2nncc2CO[C@@H]1CN(C)S(=O)(=O)c1cccc(C#N)c1,3.99% (inactive)
15,CC1(C(=O)NCc2ccccc2)CN(S(C)(=O)=O)CC(=O)N1CC(F)(F)F (configuration not stated),30.7% (inactive)
16,O=C(N[C@H]1C/C=C\C(c2cccc(F)c2)N(Cc2ccccc2)C(=O)C1)OCC1c2ccccc2-c2ccccc21 (some centres not stated),-10% (inactive)
17,C[C@@]12C(=O)N(c3cccc(Br)c3)C(=O)N1[C@H](c1ccc(Cl)cc1)[C@@H]1C(=O)N(C3CCCCC3)C(=O)[C@@H]12,-60.3% (active)
18,CCCS(=O)(=O)NC(=O)C1(C)CCCN(C(=O)c2cc(C)on2)C1 (configuration not stated),19.3% (inactive)
19,CN1CCN(c2ccncc2S(=O)(=O)N2CCCC2)CC1,21.6% (inactive)
20,COC(C)(C)[C@]12CC(O)(C(C)C)ON1[C@H]1CCCCC1N2O (some centres not stated),8.62% (inactive)
21,Cc1ccc2c(C)c(C(=O)N3CCN(c4ccncc4)CC3)oc2c1C,-52.1% (active)
22,CCOC(=O)N1C(=O)C[C@](Sc2ccc(C)cc2)(C(=O)OC)[C@H]1c1ccccc1,-13.1% (inactive)
23,O=C(CCN1C(=O)c2ccncc2C1=O)Nc1cc(F)ccc1F,36.2% (inactive)
